Consider five molecules from PubChem BioAssay (NCATS).

Experiment [1] deals with Glucocorticoid receptor (Homo sapiens) (UniProt P04150). Nature of the experiment: GR-GFP Redistribution (AID 450;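 active = compounds whose dose series gives a full or clear partial fitted curve of increased nuclear translocation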; note: potency is the fitted concentration of half-maximal effect). The conditions noted are these: U2OS GR-GFP nuclear translocation, laser cytometry, 2 h.
Experiment [2] has the same target. The experiment in a line: GR-EFC Redistribution (AID 451; calls by dose curve; note: potency is the fitted concentration of half-maximal effect). Particulars: CHO-K1 GR-EFC translocation, beta-gal luminescence, 2 h. The procedure, abridged: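 Translocation of GR-ED fusion to nuclear EA restores b-gal, read by luminescence after 1 h room-temperature detection. Engineered CHO-K1 biosensor cells, 1,000/well, exposed 2 h at 37 C to titrations up to 46 uM final.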

Experiment [3] addresses Mitogen-activated protein kinase 10 (Mus musculus) (UniProt Q61831). Nature of the experiment: JNK3 AlphaScreen Assay (AID 530; active = well fitted curve in either direction with a large enough effect, not every such curve was filed as active;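 note: kinase came from lysate of stimulated human HepG2 cells; signal reports phosphorylation of biotinylated GST-cJun 1-79 at Ser73 with 10 µM ATP; % is set by controls: 0 for no effect and ±100 for the full control effect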). In a few lines:
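Kinase buffer: 20 mM Tris-HCl pH 7.6, 10 mM MgCl2, 1 mM DTT, 0.1 mM Na3VO4, 0.01% Tween-20; ATP 10 uM. Substrate biotin-GST-cJun(1-79), enzyme from activated HepG2 lysates. Detection by Ser73 phospho-antibody AlphaScreen.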
A general note: Bead proximity is the source of the signal in Alpha formats.

The target of experiment [4] is DNA dC->dU-editing enzyme APOBEC-3G (Homo sapiens) (UniProt Q9HC16). Nature of the experiment: qHTS for inhibitors of Vif-A3G interactions: Validation (AID 588379). Note: 0% is about no effect. In a few lines: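 Yellow fluorescence (Ex 488, Em 500-530) of Vif-coexpressing HeLa A3G-eYFP cells, scanned by Acumen cytometer, reports blocked A3G degradation. Cells plated at 700/well overnight at 37 deg C before compound addition, then a further overnight compound incubation at 37 deg C.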
(In general: In qHTS, concentration-response curves come from the screen itself.)

The subject of experiment [5] is Zika virus NS2B-NS3 protease. Nature of the experiment: Primary screen GU AMC qHTS for Zika virus inhibitors (AID 1347154).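 Note: 0% = no-inhibitor control and -100% = no-enzyme control; nearly all actives have a fitted effect of over 70% in size.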 The procedure, abridged: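 Fluorogenic AMC-substrate cleavage by noncovalent NS2B-NS3 protease complex (25 nM, pH 8.0 Tris buffer with Tween 20) followed for 15 minutes at room temperature (~20% conversion). Percent inhibition from ex340/em450 signal change, fitted by 4-parameter Hill equation.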

Experiment [6] concerns the target Rap guanine nucleotide exchange factor 3 (Homo sapiens) (UniProt O95398). The experiment in a line: Confirmatory qHTS for agonist of cAMP-regulated guanine nucleotide exchange factor 3 (EPAC1) (AID 1645881).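 Note: EPAC1 catalysed release of BODIPY-GDP from Rap1B seen as fluorescence loss; nearly all actives have a fitted effect of over 75% in size.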
Experiment [7] deals with Rap guanine nucleotide exchange factor 4 (Homo sapiens) (UniProt Q8WZA2). Nature of the experiment: Confirmatory qHTS for agonist of cAMP-regulated guanine nucleotide exchange factor 4 (EPAC2) (AID 1645884).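 Note: nucleotide exchange releases bodipy-GDP from Rap1 and this lowers its fluorescence; % is set by controls: 0 for no effect and ±100 for the full control effect; nearly all actives have a fitted effect of over 65% in size.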
For experiment [8] the target is unchanged. Nature of the experiment: Confirmatory qHTS for antagonist of cAMP-regulated guanine nucleotide exchange factor 4 (EPAC2) (AID 1645885). Note: potency is the fitted concentration of half-maximal effect; nearly all actives have a fitted effect of over 25% in size.
The target of experiment [9] is Cytochrome P450 2C19 (Homo sapiens) (UniProt P33261). The experiment in a line: qHTS Assay for Inhibitors and Substrates of Cytochrome P450 2C19 (AID 899). Note: nearly all actives have a fitted effect of over 60% in size. Note: potency is the fitted concentration of half-maximal effect. In a few lines:
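Reactions contain 5nM enzyme, 10uM Luciferin-H EGE (KM) and 50mM KPO4; compound preincubates 10 min at 37C, NADPH regeneration starts turnover for 60 min. Luminescence after detection reagent gives activity.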

Experiment [10] in a line: qHTS Assay for Lipid Storage Modulators (AID 1519; calls by dose curve). Particulars: Drosophila S3 cells, BODIPY lipid droplet/cell ratio, laser cytometry, cells loaded with oleic acid; for activity change, negative = inhibition: at 57.5 µM (top of the series). In a few lines:
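Cells seeded at 5,000 per well were treated with compounds over a concentration series and loaded with oleic acid (400 uM, as added). Lipid droplet fluorescence (488 nm excitation, 500-530 nm channel) was read by laser-scanning cytometry and normalized to 20 uM Triacsin C.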

The target in experiment [11] is Ubiquitin carboxyl-terminal hydrolase 1 (Homo sapiens) (UniProt O94782). Nature of the experiment: Inhibitors of USP1/UAF1: Pilot qHTS (AID 504865).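 Note: rhodamine fluorescence freed from ubiquitin-rhodamine substrate followed over time; top concentration of the series differs between compounds; % is set by controls: 0 for no effect and ±100 for the full control effect; nearly all actives have a fitted effect of over 35% in size.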 In a few lines: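 In 50mM HEPES pH 7.8 containing 0.5mM EDTA, 1mM TCEP, 0.1 mg/ml BSA and 0.01% Tween-20, 1nM USP1/UAF1 is exposed to compound for 15 min, then Ub-Rho (150nM final) is added and fluorescence is read over time.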

Experiment [12] has as its target Cytochrome P450 1A2 (Homo sapiens) (UniProt P05177). Nature of the experiment: p450-cyp1a2 (AID 410; calls by dose curve; note: potency is the fitted concentration of half-maximal effect). In a few lines: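 20nM CYP1A2, 100uM Luciferin-ME (=Km), 100mM KPO4; cpd 10 min RT; +NADPH regen, 60 min RT; stop/detect 20 min; luminescence. Normalized to furafylline 57 uM = full inhibition.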
A short description of experiment [13]: AP1 Signaling Pathway (AID 357; active = well fitted curve in either direction with a large enough effect, not every such curve was filed as active;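 note: ME-180 reporter cells stimulated with EGF at its EC50 level; % is set by controls: 0 for no effect and ±100 for the full control effect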). Particulars: ME-180 AP-1-bla reporter, EGF-induced, beta-lactamase ratio, 5 h; at 38 µM (top of the series). The procedure, abridged: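 A ratiometric CCF4 readout (405 nm excitation; 460 and 530 nm emission) quantified AP-1-driven beta-lactamase in ME-180 cells after 5 h with compound and EC50 EGF; AC50 values were derived for activators and inhibitors.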

Experiment [14] can be described thus: Stat Signaling Pathway (AID 446; active = well fitted curve in either direction with a large enough effect, not every such curve was filed as active;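 note: ME-180 cervical cancer cells given 40 pM IL-6 alongside compound; SIE-controlled beta-lactamase reporter measured as 460/530 nm FRET emission ratio; % is set by controls: 0 for no effect and ±100 for the full control effect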). The conditions noted are these: ME-180 (cervical carcinoma) SIE beta-lactamase reporter, IL-6 stimulated, 5 h; at 38 µM (top of the series). In a few lines: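 Overnight-plated ME-180 cells bearing a STAT Inducible Element beta-lactamase reporter; 5 h co-exposure to compound and 40 pM IL-6; values normalized to 300 pM IL-6 and 125 nM JAK inhibitor controls.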

Experiment [15] has as its target Guanine nucleotide-binding protein G(i) subunit alpha-1 (Homo sapiens) (UniProt P63096). Nature of the experiment: qHTS Assay for Inhibitors of RGS12 GoLoco Motif Activity (Green Fluorophore) (AID 879).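 Note: 0% = labeled peptide with Gαi1 and full inhibition = labeled peptide alone without protein; negative values mean loss of peptide binding seen as reduced polarization.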 The procedure, abridged:
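A drop in FITC polarization marked displacement of the FITC-tagged RGS12 GoLoco peptide (10 nM) from Gαi1 (50 nM). Compounds were incubated 10 min at room temperature in Tris pH 7.5 buffer containing 150 mM NaCl, 0.1 mM GDP and 0.05% NP40; unlabeled peptide titration served as control.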

The target of experiment [16] is Cytochrome P450 3A4 (Homo sapiens) (UniProt P08684). Nature of the experiment: qHTS Assay for Inhibitors and Substrates of Cytochrome P450 3A4 (AID 884). Note: potency is the fitted concentration of half-maximal effect; nearly all actives have a fitted effect of over 50% in size. The procedure, abridged:
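Luminescent readout of luciferin produced by CYP3A4 (20 nM) dealkylation of Luciferin-PPXE, 25 uM (its KM). NADPH-driven reaction ran 60 min at RT after 10 min compound preincubation; data scaled to 57 uM ketoconazole as 100% inhibition.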

For experiment [17] the target is unchanged. The experiment in a line: qHTS Assay for Activators of Cytochrome P450 3A4 (AID 885). Note: nearly all actives have a fitted effect of over 65% in size. The procedure, abridged: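 Using 20nM recombinant human CYP3A4 in potassium phosphate (200mM), substrate Luciferin-PPXE at 25uM, luminescent luciferin detection followed a 60-min RT NADPH reaction; data scaled to 57 uM ketoconazole.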
The target in experiment [18] is Cytochrome P450 2D6 (Homo sapiens) (UniProt P10635). The experiment in a line: qHTS Assay for Inhibitors and Substrates of Cytochrome P450 2D6 (AID 891). Note: potency is the fitted concentration of half-maximal effect; nearly all actives have a fitted effect of over 60% in size. The procedure, abridged: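 Luminescent read-out of luciferin formed by 5 nM human CYP2D6 demethylating 30 uM Luciferin-ME EGE (Km level) over 60 min at room temperature after NADPH regeneration addition. Data normalized to full inhibition by 1.43 uM quinidine.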

Experiment [19] is described as follows: qHTS Assay for Identification of Small Molecule Antagonists for NFkB Signaling Pathway (AID 895; active = well fitted inhibition curve with a large enough effect in the signal ratio, with a control signal flat, not every such curve was filed as active; the % refers to the signal ratio; note: % is set by controls: 0 for no effect and ±100 for the full control effect). The procedure, abridged:
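Beta-lactamase reporter read-out (460 and 530 nm emission ratio, 405 nm excitation, 2 hrs substrate loading RT) after 5 hr stimulation with 10 pM TNF alpha in compound-treated NFkB-bla ME-180 cells in low-serum medium.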

For experiment [20], the target named is Muscarinic acetylcholine receptor M1 (Rattus norvegicus) (UniProt P08482). Nature of the experiment: qHTS Assay for Antagonists of Acetylcholine Muscarinic M1 Receptor: Kinetic Measurement of Intracellular Calcium Response (AID 943). Note: potency is the fitted concentration of half-maximal effect; nearly all actives have a fitted effect of over 75% in size. The procedure, abridged: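 Read-out: peak over basal Fluo-4 fluorescence, kinetic at 1 Hz for 4 min after EC80 carbachol (100 nM final). Rat M1-CHO cells, dye loaded 1 h at 37C, compound added 10 min before agonist.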

Experiment [21] shares this target. Nature of the experiment: qHTS Assay for Antagonists of Acetylcholine Muscarinic M1 Receptor: Measurement of IP-One Response (AID 944). Note: potency is the fitted concentration of half-maximal effect; nearly all actives have a fitted effect of over 75% in size. The procedure, abridged:
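Read-out: HTRF competition between d2-IP1 and Eu-cryptate anti-IP1 antibody, emission 620 and 665 nm. Stimulus was carbachol, EC80 (200 nM), for 30 min in M1-CHO cells (rat receptor), after 10 min compound pre-treatment.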

The target of experiment [22] is Pyruvate kinase (Leishmania mexicana) (UniProt Q27686). The experiment in a line: qHTS Validation Assay for Inhibitors of Leishmania Mexicana Pyruvate Kinase (AID 945).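 Note: 0% = DMSO only neutral control wells.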 In a few lines:
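Substrate mix (0.5 mM PEP, 0.1 mM ADP, 7 mM MgCl2, 50 mM KCl, pH 7.2 imidazole) received compound by pin tool, then 0.2 nM LmPYK E451W. After 1 h at room temperature, PKLight was added and luminescence measured.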

The target of experiment [23] is Pyruvate kinase PKM (Homo sapiens) (UniProt P14618). The experiment in a line: qHTS Assay for Activators of Human Muscle Pyruvate Kinase (AID 954; active = well fitted curve in the direction sought with a large enough effect, not every such curve was filed as active;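 note: 0% = uninhibited enzyme and -100% = no enzyme or full thiadiazolimine inhibition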). In a few lines: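 Screening used highly purified human pyruvate kinase M2 under submaximal activity, with PEP at its Km and ADP below Km. After an hour at room temperature, ATP was read by luciferase luminescence.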
Experiment [24] deals with alpha-glucosidase (Oryza sativa, rice) (UniProt Q653V4). The experiment in a line: Counterscreen for Glucocerebrosidase Inhibitors: qHTS Assay for Rice alpha-Glucosidase at pH 5.0 (AID 997).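 Note: 0% = full activity with enzyme and -100% = basal without enzyme.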 The procedure, abridged:
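Endpoint fluorogenic assay at pH 5.0: compounds (0.7 nM to 77 uM) titrated against 4 nM rice enzyme and 400 uM 4-MU-alpha-glucoside for 20 min at room temperature; NaOH/glycine stop, read ex 365/em 440 nm, Hill-fitted AC50.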

Experiment [25] addresses 3',5'-cyclic-AMP phosphodiesterase 4B (Homo sapiens) (UniProt Q07343). The experiment in a line: qHTS Assay for Inhibitors of PDE-IV (AID 607; active = well fitted activation curve with a large enough effect in the main read-out, with a control signal flat, not every such curve was filed as active; note: % of control where 0% means no effect). The procedure, abridged: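 Live HEK293 cells with a modified cyclic nucleotide-gated (CNG) channel report intracellular cAMP via membrane-potential dye fluorescence (ex 535/em 590 nm). Endogenous PDE-IV was targeted. Compounds were tested at up to 22.9 uM final; RO 20-1724 100 uM served as control.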

Where [26] appears, read: measured here: cell count channel max response.
[27] abbreviates: measured here: lipid channel max response.

“And” between values parts separate entries of the source, which are not always exact repeats. Equal entries are not always repeated. Results filed as inconclusive are left out. The source made the active and inactive calls. Unless noted, calls come from the whole dose curve; as a rule, active = well fitted curve in the direction sought with a large enough effect; inconclusive = small, poorly fitted or top-dose-only effect, or another doubt; inactive = no such curve, though single readings can be large; an effect the other way counts as inactive or inconclusive.

Cytochrome P450 1A2 (Homo sapiens), sequence (P05177 whole entry, looked up): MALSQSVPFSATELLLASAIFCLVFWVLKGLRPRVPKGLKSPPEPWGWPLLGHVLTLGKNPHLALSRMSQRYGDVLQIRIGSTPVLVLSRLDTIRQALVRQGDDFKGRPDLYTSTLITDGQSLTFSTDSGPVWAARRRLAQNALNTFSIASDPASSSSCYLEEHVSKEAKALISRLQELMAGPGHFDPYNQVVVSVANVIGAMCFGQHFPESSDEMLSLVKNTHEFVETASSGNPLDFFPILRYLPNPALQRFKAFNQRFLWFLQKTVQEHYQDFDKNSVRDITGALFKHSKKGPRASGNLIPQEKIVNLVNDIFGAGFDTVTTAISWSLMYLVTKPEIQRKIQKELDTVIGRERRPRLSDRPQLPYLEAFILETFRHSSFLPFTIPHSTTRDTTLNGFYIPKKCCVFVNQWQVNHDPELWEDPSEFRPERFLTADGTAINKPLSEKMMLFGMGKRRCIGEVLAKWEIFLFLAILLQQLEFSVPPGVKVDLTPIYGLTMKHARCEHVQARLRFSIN
Glucocorticoid receptor (Homo sapiens), sequence (P04150 whole entry, looked up, the tested form may be a part): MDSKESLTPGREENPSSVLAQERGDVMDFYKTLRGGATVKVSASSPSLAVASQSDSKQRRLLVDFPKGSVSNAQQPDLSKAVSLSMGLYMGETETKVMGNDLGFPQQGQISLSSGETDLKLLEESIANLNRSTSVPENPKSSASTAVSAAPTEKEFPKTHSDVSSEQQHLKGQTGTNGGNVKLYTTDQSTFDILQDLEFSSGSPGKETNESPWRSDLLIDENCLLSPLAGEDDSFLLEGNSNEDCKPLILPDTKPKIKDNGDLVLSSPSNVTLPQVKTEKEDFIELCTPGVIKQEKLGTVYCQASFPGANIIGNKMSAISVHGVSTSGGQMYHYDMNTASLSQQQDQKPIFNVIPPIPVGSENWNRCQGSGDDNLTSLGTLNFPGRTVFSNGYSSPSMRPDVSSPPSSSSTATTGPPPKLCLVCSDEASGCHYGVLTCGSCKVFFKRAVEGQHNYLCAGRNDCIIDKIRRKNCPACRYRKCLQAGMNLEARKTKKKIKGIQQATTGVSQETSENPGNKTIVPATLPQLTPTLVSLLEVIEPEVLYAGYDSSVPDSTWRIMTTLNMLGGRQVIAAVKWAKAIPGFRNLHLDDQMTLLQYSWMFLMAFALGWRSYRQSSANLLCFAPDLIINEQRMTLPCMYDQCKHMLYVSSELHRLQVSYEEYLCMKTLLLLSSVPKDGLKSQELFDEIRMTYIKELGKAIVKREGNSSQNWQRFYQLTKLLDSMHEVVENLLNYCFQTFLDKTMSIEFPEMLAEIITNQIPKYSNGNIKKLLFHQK
DNA dC->dU-editing enzyme APOBEC-3G (Homo sapiens), sequence (Q9HC16 whole entry, looked up): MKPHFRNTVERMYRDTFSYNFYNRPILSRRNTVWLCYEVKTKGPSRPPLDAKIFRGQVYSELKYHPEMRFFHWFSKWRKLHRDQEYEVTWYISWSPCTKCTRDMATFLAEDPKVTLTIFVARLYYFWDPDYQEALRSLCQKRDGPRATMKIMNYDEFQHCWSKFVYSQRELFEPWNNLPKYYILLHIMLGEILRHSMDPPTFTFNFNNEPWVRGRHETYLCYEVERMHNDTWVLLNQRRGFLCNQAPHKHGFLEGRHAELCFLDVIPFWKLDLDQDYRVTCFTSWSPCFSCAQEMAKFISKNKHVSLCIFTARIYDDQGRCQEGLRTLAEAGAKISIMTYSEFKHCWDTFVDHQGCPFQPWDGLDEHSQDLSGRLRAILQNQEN
Cytochrome P450 3A4 (Homo sapiens), sequence (P08684 whole entry, looked up): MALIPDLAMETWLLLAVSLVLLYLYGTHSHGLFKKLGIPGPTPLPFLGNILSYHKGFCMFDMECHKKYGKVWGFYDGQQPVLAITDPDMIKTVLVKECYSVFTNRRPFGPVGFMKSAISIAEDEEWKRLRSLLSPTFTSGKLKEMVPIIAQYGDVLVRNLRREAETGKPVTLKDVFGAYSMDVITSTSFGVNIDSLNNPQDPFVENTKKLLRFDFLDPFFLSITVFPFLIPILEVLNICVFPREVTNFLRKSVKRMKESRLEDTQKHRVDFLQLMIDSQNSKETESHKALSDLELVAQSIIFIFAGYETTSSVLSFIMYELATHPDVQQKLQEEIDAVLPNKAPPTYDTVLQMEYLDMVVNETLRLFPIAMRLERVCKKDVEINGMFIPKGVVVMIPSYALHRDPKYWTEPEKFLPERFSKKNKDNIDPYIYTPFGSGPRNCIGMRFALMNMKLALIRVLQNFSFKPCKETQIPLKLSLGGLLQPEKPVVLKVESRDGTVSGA
Muscarinic acetylcholine receptor M1 (Rattus norvegicus), sequence (P08482 whole entry, looked up): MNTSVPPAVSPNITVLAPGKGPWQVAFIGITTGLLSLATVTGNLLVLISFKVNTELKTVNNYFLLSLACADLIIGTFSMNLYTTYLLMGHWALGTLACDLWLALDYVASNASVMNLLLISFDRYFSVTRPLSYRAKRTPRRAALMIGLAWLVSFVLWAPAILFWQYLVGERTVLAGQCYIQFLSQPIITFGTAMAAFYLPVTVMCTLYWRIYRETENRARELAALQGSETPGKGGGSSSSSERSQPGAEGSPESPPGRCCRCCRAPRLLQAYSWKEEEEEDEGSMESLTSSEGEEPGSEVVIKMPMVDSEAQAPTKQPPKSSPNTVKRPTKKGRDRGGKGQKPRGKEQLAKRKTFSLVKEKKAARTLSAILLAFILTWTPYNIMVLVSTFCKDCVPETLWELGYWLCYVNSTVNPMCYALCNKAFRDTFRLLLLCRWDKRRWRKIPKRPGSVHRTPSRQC
Rap guanine nucleotide exchange factor 4 (Homo sapiens), sequence (Q8WZA2 whole entry, looked up): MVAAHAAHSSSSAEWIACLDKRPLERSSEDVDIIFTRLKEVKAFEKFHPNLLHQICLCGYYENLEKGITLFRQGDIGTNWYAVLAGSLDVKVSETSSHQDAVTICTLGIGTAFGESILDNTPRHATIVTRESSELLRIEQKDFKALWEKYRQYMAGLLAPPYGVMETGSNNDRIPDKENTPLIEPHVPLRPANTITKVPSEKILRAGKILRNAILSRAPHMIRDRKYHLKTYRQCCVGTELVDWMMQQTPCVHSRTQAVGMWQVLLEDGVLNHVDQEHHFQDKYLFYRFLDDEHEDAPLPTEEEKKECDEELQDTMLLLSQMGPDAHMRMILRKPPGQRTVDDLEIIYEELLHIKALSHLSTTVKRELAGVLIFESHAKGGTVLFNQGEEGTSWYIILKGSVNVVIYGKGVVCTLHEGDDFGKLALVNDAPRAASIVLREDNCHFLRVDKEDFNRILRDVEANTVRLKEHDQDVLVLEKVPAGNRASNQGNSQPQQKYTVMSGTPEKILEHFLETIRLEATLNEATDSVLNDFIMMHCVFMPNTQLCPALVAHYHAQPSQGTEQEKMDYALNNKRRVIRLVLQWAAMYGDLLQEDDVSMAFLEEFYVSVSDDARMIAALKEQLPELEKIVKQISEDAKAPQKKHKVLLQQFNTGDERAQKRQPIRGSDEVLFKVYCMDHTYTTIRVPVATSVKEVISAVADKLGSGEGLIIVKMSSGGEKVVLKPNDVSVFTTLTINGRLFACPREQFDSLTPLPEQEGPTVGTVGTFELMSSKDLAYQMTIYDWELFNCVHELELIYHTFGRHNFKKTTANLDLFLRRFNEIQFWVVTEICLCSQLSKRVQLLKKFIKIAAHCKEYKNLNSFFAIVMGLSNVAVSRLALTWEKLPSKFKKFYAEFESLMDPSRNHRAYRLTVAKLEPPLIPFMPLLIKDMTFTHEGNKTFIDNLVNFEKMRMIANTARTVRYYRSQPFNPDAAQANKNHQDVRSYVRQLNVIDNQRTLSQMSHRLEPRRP
Cytochrome P450 2C19 (Homo sapiens), sequence (P33261 whole entry, looked up): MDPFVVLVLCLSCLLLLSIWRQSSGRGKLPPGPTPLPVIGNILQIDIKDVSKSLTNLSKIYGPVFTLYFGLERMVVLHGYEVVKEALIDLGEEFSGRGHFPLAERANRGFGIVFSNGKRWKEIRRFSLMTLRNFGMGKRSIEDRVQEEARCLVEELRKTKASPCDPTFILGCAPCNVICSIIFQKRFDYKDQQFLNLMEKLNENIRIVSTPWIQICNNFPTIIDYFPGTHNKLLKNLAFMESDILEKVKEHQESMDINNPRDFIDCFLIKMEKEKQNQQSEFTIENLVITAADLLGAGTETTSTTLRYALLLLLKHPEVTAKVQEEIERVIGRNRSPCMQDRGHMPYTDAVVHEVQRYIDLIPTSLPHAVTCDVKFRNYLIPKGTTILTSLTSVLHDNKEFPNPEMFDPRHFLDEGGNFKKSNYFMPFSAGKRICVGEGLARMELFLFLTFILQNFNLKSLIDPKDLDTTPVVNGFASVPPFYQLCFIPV
Ubiquitin carboxyl-terminal hydrolase 1 (Homo sapiens), sequence (O94782 whole entry, looked up): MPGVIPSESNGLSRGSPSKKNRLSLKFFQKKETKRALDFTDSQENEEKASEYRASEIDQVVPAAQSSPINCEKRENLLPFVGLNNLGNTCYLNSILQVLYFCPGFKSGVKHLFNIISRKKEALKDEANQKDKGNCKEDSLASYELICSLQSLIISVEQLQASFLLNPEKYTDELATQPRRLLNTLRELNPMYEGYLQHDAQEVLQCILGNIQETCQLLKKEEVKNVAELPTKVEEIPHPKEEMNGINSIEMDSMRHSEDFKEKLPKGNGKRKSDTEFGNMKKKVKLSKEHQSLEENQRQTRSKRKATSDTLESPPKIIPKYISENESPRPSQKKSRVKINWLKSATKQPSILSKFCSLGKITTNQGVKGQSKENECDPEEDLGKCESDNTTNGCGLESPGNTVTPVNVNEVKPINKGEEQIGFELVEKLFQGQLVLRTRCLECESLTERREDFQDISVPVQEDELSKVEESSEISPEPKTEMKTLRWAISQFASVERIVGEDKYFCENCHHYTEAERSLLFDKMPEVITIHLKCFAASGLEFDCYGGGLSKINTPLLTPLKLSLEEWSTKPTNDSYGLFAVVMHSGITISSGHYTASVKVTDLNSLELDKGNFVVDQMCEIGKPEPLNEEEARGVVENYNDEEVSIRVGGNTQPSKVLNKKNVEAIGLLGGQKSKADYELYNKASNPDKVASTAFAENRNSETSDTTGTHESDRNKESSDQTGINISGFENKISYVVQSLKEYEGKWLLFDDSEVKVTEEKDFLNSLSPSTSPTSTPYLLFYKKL

For `CCC(C)(C)C(=O)O[C@@H]1C[C@@H](C)C=C2C=C[C@H](C)[C@H](CC[C@@H]3C[C@@H](O)CC(=O)O3)[C@H]21`, the values for the Potency in experiment [1], in experiment [2] and in experiment [8] were > 46 µM (inactive), > 46 µM (inactive) and 49.4 µM (active), respectively. Further, the Potency entry in experiment [3], in [4] and in [5] was “inactive” each time. Besides, the call in experiment [6] and in [7] was inactive.
As for `O=C(O)[C@H]1CN[C@H](C(=O)O)C1`, the Potency in experiment [1] and in [2] was > 46 µM (inactive) each time. In addition, the Potency entry in experiment [3], in experiment [9], in experiment [11], in [4] and in [5] was “inactive” each time. Also, the activity change, negative = inhibition in experiment [10] is 1.7% (inactive). Besides, the max response is -9.77% in experiment [10] (setting [26]) and -9.55% in experiment [10] (setting [27]).
Turning to `C[C@@](N)(C(=O)O)c1ccc(P(=O)(O)O)cc1`, the Potency in experiment [12] is 39.8 µM (active); in experiment [1] it was > 46 µM (inactive); in [2], > 46 µM (inactive). Further, the Potency result in experiment [3], in [11], in [4] and in experiment [5] was “inactive” in each case. Besides, in experiment [10], the activity change, negative = inhibition is -5.17% (inactive). Also, the max response in experiment [10] (setting [26]) was 0.435%; in experiment [10] (setting [27]), -4.21%.
As to `COc1cccc(OC)c1OCCNC[C@@H]1COc2ccccc2O1`, the activity change, negative = inhibition in [13] is -5.1% (inactive). For the same molecule, the Potency in experiment [12] is 12.6 µM (active) and 25.1 µM (active); in [1] it was > 46 µM (inactive); in experiment [2], > 46 µM (inactive); in [16], 2 µM (active) and 2.51 µM (active); in [18] it was 0.251 µM (active); in experiment [9], 0.794 µM (active). In addition, the Potency was 10 µM (active) in [20] and 17.8 µM (active) in [21]. For the same molecule, in experiment [14], the activity, negative = inhibition was 9.55% (inactive). In addition, the Potency entry in experiment [3], in experiment [17], in experiment [19], in [22], in experiment [4] and in [5] was “inactive” each time. Moreover, the molecule was called inactive in [15], in experiment [23] and in [24].
As for `N#C/C(=C\c1ccc(O)c(O)c1)C(N)=O`, the Potency is 39.8 µM (active) in experiment [12], > 46 µM (inactive) in experiment [1] and > 46 µM (inactive) in [2]. In addition, the Potency result in [25], in [4] and in experiment [5] was “inactive” in each case. The activity change, negative = inhibition in experiment [10] was -11.6% (inactive). The max response in experiment [10] (setting [26]) came to 26.3%; in experiment [10] (setting [27]), 9.4%.
